PubChem BioAssay AID1416 (The Scripps Research Institute Molecular Screening Center, 2008)
Out of some 220,000 compounds screened, about 370 (0.17%) were called active. Many of the other results were omitted from the sample, so actives are more common in it than they were. Unmarked numbers belong to inactive results.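 How the source made its calls: active means inhibition above the mean inhibition of all tested compounds plus 3 SD, set separately per screening campaign (cut at about 2.9% in these data); inactive means the rest.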

biological target: Eukaryotic translation initiation factor 2-alpha kinase 3 (Homo sapiens) (UniProt Q9NZJ5); assay: SEAP translation reporter rise after PERK-DD activation – CHO PERK-DD cells, SEAP luminescence, HTS, PERK inhibitor project, primary screen (AID 1416); details: CHO PERK-DD fusion, at 5.6 µM, hits give high values;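 further: PERK kinase domain activated by AP20187 dimerizer at 100 nM; 0% = DMSO with dimerizer and 100% = rapamycin at 8.4 µM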
Sequence (Q9NZJ5 whole entry, looked up, the tested form may be a part): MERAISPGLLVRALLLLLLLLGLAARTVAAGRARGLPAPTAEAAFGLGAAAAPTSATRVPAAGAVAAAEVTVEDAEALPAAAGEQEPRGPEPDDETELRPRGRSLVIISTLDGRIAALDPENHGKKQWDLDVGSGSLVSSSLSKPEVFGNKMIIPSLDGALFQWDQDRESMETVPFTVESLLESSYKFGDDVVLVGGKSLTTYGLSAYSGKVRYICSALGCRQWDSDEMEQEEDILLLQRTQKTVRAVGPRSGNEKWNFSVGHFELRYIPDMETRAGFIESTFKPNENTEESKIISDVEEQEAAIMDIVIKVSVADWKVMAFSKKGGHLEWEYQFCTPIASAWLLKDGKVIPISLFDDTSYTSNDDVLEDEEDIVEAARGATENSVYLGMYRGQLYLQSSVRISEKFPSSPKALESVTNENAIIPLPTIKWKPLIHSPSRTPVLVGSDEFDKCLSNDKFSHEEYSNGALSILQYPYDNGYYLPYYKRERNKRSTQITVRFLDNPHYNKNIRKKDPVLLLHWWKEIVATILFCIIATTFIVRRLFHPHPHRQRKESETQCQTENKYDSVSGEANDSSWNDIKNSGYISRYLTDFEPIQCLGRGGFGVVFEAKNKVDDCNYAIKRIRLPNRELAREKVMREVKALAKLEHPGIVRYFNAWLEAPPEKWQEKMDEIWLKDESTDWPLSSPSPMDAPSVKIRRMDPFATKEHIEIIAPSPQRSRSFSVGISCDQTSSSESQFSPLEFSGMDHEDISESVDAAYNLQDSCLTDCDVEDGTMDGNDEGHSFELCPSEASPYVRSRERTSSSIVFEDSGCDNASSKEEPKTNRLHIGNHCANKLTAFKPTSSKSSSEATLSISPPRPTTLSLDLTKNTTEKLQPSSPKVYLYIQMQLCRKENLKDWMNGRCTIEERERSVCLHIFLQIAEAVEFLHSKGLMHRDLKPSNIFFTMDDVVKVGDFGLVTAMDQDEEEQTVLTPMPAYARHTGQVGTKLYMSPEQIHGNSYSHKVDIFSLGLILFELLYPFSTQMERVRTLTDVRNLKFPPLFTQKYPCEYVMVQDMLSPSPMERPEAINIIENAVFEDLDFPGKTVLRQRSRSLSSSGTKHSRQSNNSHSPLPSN

Question: With `Cc1cccc(N2CCN(c3ccc(NC(=O)/C=C\C(=O)O)cc3)CC2)c1` as the compound, how does the inhibition read?
Answer: 0.1%

Question: With `COc1c(N2CCN(C(=S)Nc3ccccc3F)C(C)C2)c(F)cc2c(=O)c(C(=O)O)cn(C3CC3)c12` (stereo not drawn) as the compound, how does the inhibition read?
Answer: 1.87%

Question: `OCCN1CCN(C(=S)c2ccc(-c3ccccc3)cc2)CC1` was tested. Which inhibition did it give?
Answer: 0.18%

Question: Which inhibition does the source give for `CC(C)CNC(=O)C(=O)Nc1ccc(N(C)C)cc1` here?
Answer: 0.89%

Question: For `C=CCSC(CC)(CC)C(N)=O`, which inhibition is on record?
Answer: 2.98% (active)

Question: With `O=c1[nH][nH]c(=O)c2cc(N3CCCC3)ccc12` as the compound, how does the inhibition read?
Answer: 0.69%

Question: With `O=C(COC(=O)c1cnc(Cl)c(Cl)c1)NCc1ccco1` as the compound, how does the inhibition read?
Answer: -0.25%

Question: `Cc1ccc(S(=O)(=O)NCC(=O)N(CC(=O)NC(C)(C)C)Cc2cccs2)cc1` was tested. Which inhibition did it give?
Answer: 1.04%

Question: `Cc1ccc(SCCC(=O)Nc2cc(C)on2)cc1` was tested. Which inhibition did it give?
Answer: 1.3%

Question: Which inhibition does the source give for `Cc1ccc(S(=O)(=O)Cc2cc(-c3ccc(Cl)cc3)no2)cc1` here?
Answer: 0.87%

Question: For `CCOCCCNC(=O)Cc1cc(=O)[nH]c(=O)[nH]1`, which inhibition is on record?
Answer: 3.08% (active)

Question: For `CC(NS(=O)(=O)c1ccccc1)c1n[nH]c(=S)n1-c1ccccc1` (stereo not drawn), which inhibition is on record?
Answer: 3.52% (active)

Question: How did the inhibition turn out when `O=C(Nc1ccccc1)OCc1cc(-c2ccc(Cl)cc2)on1` was run?
Answer: 3.15% (active)

Question: With `N#CC1=C(N)N(c2ccc(F)cc2)C(=O)C1` as the compound, how does the inhibition read?
Answer: 0.76%

Question: With `c1ccc(COc2nsnc2N2CCOCC2)cc1` as the compound, how does the inhibition read?
Answer: 1.4%

Question: How did the inhibition turn out when `COC(=O)c1cc2n(n1)CCCNC2=O` was run?
Answer: 0.06%

Question: `O=[N+]([O-])c1ccccc1NCc1ccccc1Cl` was tested. Which inhibition did it give?
Answer: 0.13%

Question: How did the inhibition turn out when `Cc1cccc(C)c1NC(=O)Nc1ccccc1-n1ccnc1` was run?
Answer: 1.72%

Question: How did the inhibition turn out when `COc1cc(NS(=O)(=O)c2ccc(NC(=O)CN3C(=O)c4ccccc4C3=O)cc2)ncn1` was run?
Answer: 2.32%

Question: For `CCN(CCCNC(=O)C1CCN(S(=O)(=O)c2cnc[nH]2)CC1)c1ccccc1`, which inhibition is on record?
Answer: -0.73%

Question: For `Cn1nccc1NC(=O)Nc1ccc(OC(F)(F)F)cc1`, which inhibition is on record?
Answer: 4.03% (active)

Question: Which inhibition does the source give for `CN(C)S(=O)(=O)c1ccc(NC(=O)N2CCOCC2)cc1` here?
Answer: 0.79%

Question: With `Cc1cc(/C=N/NC(=O)CC2(C)OCCO2)c(C)n1-c1ccc(Cl)c(Cl)c1` as the compound, how does the inhibition read?
Answer: -0.35%

Question: With `CC(C)N1CCC(=NNc2ccc([N+](=O)[O-])cc2S(=O)(=O)N2CCOCC2)CC1` as the compound, how does the inhibition read?
Answer: 1%

Question: Which inhibition does the source give for `CCN(CC)CCOC(=O)c1ccc(NC(=O)CNC(=O)c2ccccc2)cc1` here?
Answer: 2.02%

Question: For `Cc1c(C=O)n(C)n(-c2ccccc2)c1=O`, which inhibition is on record?
Answer: 0.28%

Question: How did the inhibition turn out when `CCSc1ccccc1C(=O)NCc1ccc(OC)cc1` was run?
Answer: 0.41%

Question: How did the inhibition turn out when `CN(C)c1ccc(NC(=O)CSc2n[nH]c(-c3ccco3)n2)cc1` was run?
Answer: -0.7%

Question: `COc1cc(C(=O)N2CCN(C/C=C/c3ccccc3)CC2)cc(OC)c1C` was tested. Which inhibition did it give?
Answer: -0.57%

Question: Which inhibition does the source give for `COc1ccc(C2c3c(C)nn(-c4ccccc4)c3NC(=O)N2c2ccccc2)cc1` (stereo not drawn) here?
Answer: -0.38%

Question: `Cc1ccccc1C(=O)Nc1ccc(N2CCCCCC2)cc1` was tested. Which inhibition did it give?
Answer: -0.25%

Question: With `O=C1CCC(=O)N1c1ccc(NCCc2ccccc2F)c([N+](=O)[O-])c1` as the compound, how does the inhibition read?
Answer: -0.58%

Question: Which inhibition does the source give for `NC(=O)c1ccc(N2CCOCC2)nc1` here?
Answer: 2.55%

Question: With `Cc1cc(Cl)ccc1OCCCC(=O)NCc1ccccn1` as the compound, how does the inhibition read?
Answer: 0.34%

Question: Which inhibition does the source give for `COc1ccc(N2C(=O)C(Cc3ccccc3)NC2=S)cc1` (stereo not drawn) here?
Answer: 0.37%

Question: How did the inhibition turn out when `Cc1cc(NC(=O)COC(=O)COc2ccc(Cl)cc2C)c([N+](=O)[O-])cc1C` was run?
Answer: 0.97%

Question: `O=C(Nc1ccc2cn[nH]c2c1)c1ccc(S(=O)(=O)N2CCOCC2)cc1` was tested. Which inhibition did it give?
Answer: 1.2%

Question: `CCn1cc(CN2CCCC(CNS(=O)(=O)Cc3ccccc3)C2)cn1` (stereo not drawn) was tested. Which inhibition did it give?
Answer: 1.56%

Question: How did the inhibition turn out when `CC(=O)c1cc2c(cc1N)OCO2` was run?
Answer: 4.03% (active)

Question: With `Cc1cc(-c2n[nH]c(=S)n2-c2ccc(C)c(C)c2)no1` as the compound, how does the inhibition read?
Answer: 3.32% (active)

Question: With `CN1CCN(CCC(=O)N/N=C/C=C2\N(C)c3ccccc3C2(C)C)CC1` as the compound, how does the inhibition read?
Answer: 0.12%

Question: `CCOc1ccc(CCNC(=O)C(CC)n2nc(C)n3c(cc4sccc43)c2=O)cc1OCC` (stereo not drawn) was tested. Which inhibition did it give?
Answer: -0.56%

Question: For `Cc1ccccc1C1=N/C(=C/c2cccnc2)C(=O)O1`, which inhibition is on record?
Answer: 0.44%

Question: With `O=C(NNc1cc(Cl)cc(Cl)c1)c1c(F)cccc1Cl` as the compound, how does the inhibition read?
Answer: 0.97%

Question: `CCOc1ccc(S(=O)(=O)Nc2nccs2)cc1` was tested. Which inhibition did it give?
Answer: 1.47%

Question: For `COc1cccc(C2SCC(=O)N2c2cccc(C)c2)c1OC` (stereo not drawn), which inhibition is on record?
Answer: 0.28%

Question: `c1nc(COc2nsnc2N2CCOCC2)cs1` was tested. Which inhibition did it give?
Answer: 0.89%

Question: With `CN(Cc1ccccn1)Cc1nc(-c2ccc(Cl)cc2)no1` as the compound, how does the inhibition read?
Answer: 0.32%

Question: How did the inhibition turn out when `CCc1cc(CNC(=O)CC2C(=O)NCCN2CC2CCCCC2)on1` (stereo not drawn) was run?
Answer: -0.53%

Question: How did the inhibition turn out when `O=S(=O)(NCC1OCCc2ccccc21)c1ccccc1` (stereo not drawn) was run?
Answer: 0.47%

Question: For `Cc1ccc(OCc2n[nH]c(=S)n2-c2ccc(C)cc2)cc1`, which inhibition is on record?
Answer: 0.51%

Question: With `O=[N+]([O-])/C(N=Nc1ccccc1)=N\Nc1ccccc1` as the compound, how does the inhibition read?
Answer: 0.56%

Question: With `COc1cc(/C=N/NC(=O)Nc2ccccc2)ccc1OCCOc1ccccc1C` as the compound, how does the inhibition read?
Answer: 0.13%

Question: For `COc1ccc(Oc2c(Cl)cnn(-c3ccccc3)c2=O)cc1`, which inhibition is on record?
Answer: 0.39%

Question: For `CCOCCCNC(=O)C(=O)NCCCOCC`, which inhibition is on record?
Answer: 0.9%

Question: How did the inhibition turn out when `COc1ccc([N+](=O)[O-])cc1N(CC(O)Cn1nnc2ccccc21)S(=O)(=O)c1ccc(C)cc1` (stereo not drawn) was run?
Answer: -0.77%

Question: Which inhibition does the source give for `O=C(CN1CCN(S(=O)(=O)c2ccc3ccccc3c2)CC1)NC(=O)NC1CCCCC1` here?
Answer: -1.71%

Question: For `CC(=O)c1cc2c(cc1NC(=O)CN1CCCCCC1)OCO2`, which inhibition is on record?
Answer: -1.22%

Question: How did the inhibition turn out when `CC(=O)NC(Cc1ccc(F)c(F)c1)C(=O)NC1CCN(C(=O)c2ccc(C)cc2)CC1` (stereo not drawn) was run?
Answer: 0.06%

Question: For `Cc1c(C(=O)N(Cc2ccccc2)Cc2cccnc2)cnn1-c1ccc(F)cc1`, which inhibition is on record?
Answer: -0.72%

Question: With `O=C(Nc1ccc2c(c1)C(=O)OC2)Nc1cccc2ccccc12` as the compound, how does the inhibition read?
Answer: 1.57%

Question: For `CCn1nc(C)c(CN2CCN(Cc3ccc(OC)c(C)c3C)C(CCO)C2)c1C` (stereo not drawn), which inhibition is on record?
Answer: -0.31%

Question: With `Cc1cc(NC(=O)/C=C/C(=O)N(c2ccccc2C)C(C(=O)NC2CCCC2)c2ccc(F)cc2)no1` (stereo not drawn) as the compound, how does the inhibition read?
Answer: 2.4%

Question: `Cc1ccc(N2C(=O)C(Cc3ccccc3)NC2=S)cc1` (stereo not drawn) was tested. Which inhibition did it give?
Answer: -0.27%

Question: For `O=C1c2ccccc2C(=O)c2c1cccc2N1CCN(CCO)CC1`, which inhibition is on record?
Answer: -0.7%

Question: How did the inhibition turn out when `O=C(Nc1cccc(F)c1)N1C2CCC1CC(O)(c1cccnc1)C2` (stereo not drawn) was run?
Answer: 0.63%

Question: For `COc1ccc(-n2c(C)nc3c(cnn3-c3ccccc3)c2=O)cc1`, which inhibition is on record?
Answer: -0.16%

Question: For `CSc1ccccc1C(=O)NCc1ccccc1`, which inhibition is on record?
Answer: 1.84%

Question: `Cc1ccc(C)c(NC(=S)NNC(=S)Nc2ccc(C(C)C)cc2)c1` was tested. Which inhibition did it give?
Answer: 0.16%

Question: With `O=S(=O)(Nc1ncccn1)c1ccc(NS(=O)(=O)c2cccc(Cl)c2Cl)cc1` as the compound, how does the inhibition read?
Answer: 0.64%

Question: `COc1ccccc1-n1c(-c2cc(-c3ccco3)[nH]n2)n[nH]c1=S` was tested. Which inhibition did it give?
Answer: 1.16%

Question: How did the inhibition turn out when `COc1cc(/C=C/C(=O)OCC(=O)NC(=O)NCc2ccccc2)ccc1OCC#N` was run?
Answer: 0.97%

Question: Which inhibition does the source give for `Cc1cc(S(=O)(=O)NC2CCCCC2)ccc1OCC(=O)NCc1cccnc1` here?
Answer: 0.23%

Question: How did the inhibition turn out when `COc1ccc(-c2csc(NC(=O)COC(=O)c3ccc(Br)o3)n2)cc1` was run?
Answer: 0.82%

Question: With `Cc1ccoc1C(=O)Nc1cccc(Oc2ccccc2)c1` as the compound, how does the inhibition read?
Answer: -1%

Question: With `Cn1nccc1NS(=O)(=O)c1ccc(F)cc1` as the compound, how does the inhibition read?
Answer: 0.14%

Question: Which inhibition does the source give for `CS/C(=C\[N+](=O)[O-])Nc1ccc(C)cc1` here?
Answer: 1.47%

Question: With `O=C(O)CCCC(=O)Nc1ccccc1-n1ccnc1` as the compound, how does the inhibition read?
Answer: 3.15% (active)

Question: For `CC(=O)c1ccc(NC(=O)CSC(=S)N2CCCC2)cc1`, which inhibition is on record?
Answer: -0.15%

Question: `CC(=O)NCC(=O)N(Cc1ccco1)C1(C(=O)NC2CCCC2)CCCCC1` was tested. Which inhibition did it give?
Answer: 0.44%

Question: With `Cc1noc(C)c1C(=O)OCC(=O)N1CCN(S(=O)(=O)c2ccc3ccccc3c2)CC1` as the compound, how does the inhibition read?
Answer: 1.94%

Question: With `CN(C)S(=O)(=O)c1cccc(NC(=S)NCc2ccc3c(c2)OCO3)c1` as the compound, how does the inhibition read?
Answer: -0.05%

Question: Which inhibition does the source give for `COC(=O)[C@H](C)NC(=O)Nc1ccc(OC(F)(F)F)cc1` here?
Answer: -0.1%

Question: For `Cc1nn(Cc2ccccc2Cl)c(C)c1NC(=O)Cn1nc([N+](=O)[O-])c(Cl)c1C`, which inhibition is on record?
Answer: -0.58%

Question: How did the inhibition turn out when `Cn1c(=O)c2cc(S(=O)(=O)NCCC(=O)Nc3ccc(F)cc3F)ccc2n(C)c1=O` was run?
Answer: 2.78%

Question: For `CCOC(=O)c1ccc(NC(=O)c2cc(=O)[nH]c3ccccc23)cc1`, which inhibition is on record?
Answer: 0.84%

Question: `COc1ccc2[nH]c(=S)cc(C)c2c1` was tested. Which inhibition did it give?
Answer: 3.26% (active)

Question: How did the inhibition turn out when `Cc1ccc(Cl)c(NC(=O)CN(C)CC(=O)Nc2ccc(F)c(F)c2F)c1Cl` was run?
Answer: 0.24%

Question: `CN(c1ccc(OCC(=O)NC2=NCCS2)cc1)S(=O)(=O)c1ccc(F)cc1` was tested. Which inhibition did it give?
Answer: 1.79%

Question: How did the inhibition turn out when `COCc1c(C(=O)OCc2c(C)noc2C)oc2ccccc12` was run?
Answer: 1.59%

Question: How did the inhibition turn out when `CC(=O)c1ccc2c(c1)OCCOCCOc1ccc(C(C)=O)cc1OCCOCCO2` was run?
Answer: -1%

Question: With `Cc1ccc2cc(C)c(N3CCC(C)CC3)nc2c1` as the compound, how does the inhibition read?
Answer: 1.08%

Question: For `O=C(C1CCCN1S(=O)(=O)c1ccc(Br)cc1)N1CCOCC1` (stereo not drawn), which inhibition is on record?
Answer: 1.24%
